The supplement of paper PMC3616981

Compound: CC(C)c1cccc(C(C)C)c1N1C(=O)c2ccc(O)cc2C1=O
Experiment: reporter fold induction vs vehicle; higher = higher reporter activity
Protocol: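 Attagene multiplexed transcription-factor reporter assay (48 cis response elements and 25 trans nuclear-receptor constructs) treated with 5HPP-33 at 8 concentrations (0.091–200 µM). The response is fold induction of reporter activity relative to vehicle control. Cell line and time not stated in the paper; tested in ToxCast Phase II for this study.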

Target | reporter fold induction (0.091 µM) | reporter fold induction (0.274 µM) | reporter fold induction (0.823 µM) | reporter fold induction (2.469 µM) | reporter fold induction (7.407 µM) | reporter fold induction (22.22 µM) | reporter fold induction (66.67 µM) | reporter fold induction (200 µM)
Ets_CIS | 1.02 | 0.953 | 1.01 | 1.02 | 1 | 0.917 | 1.01 | 0.897
GR_TRANS | 0.906 | 1.07 | 1.06 | 1.18 | 0.95 | 1.13 | 1.24 | 1.38
PPARa_TRANS | 1.19 | 1.13 | 0.988 | 0.988 | 0.912 | 0.775 | 0.936 | 0.812
THRa1_TRANS | 1.06 | 1.01 | 1.07 | 1.3 | 0.83 | 0.993 | 1.35 | 0.658
M_32_TRANS | 1.03 | 0.997 | 1.07 | 1.09 | 1.08 | 1.08 | 0.964 | 1
